Details in all cases: mRNA level, 48 h; actives raise or lower the signal
Read-out in experiment [1]: Glutamate-cysteine ligase regulatory (GCLM), GCLM (gene 2730)
Nature of the experiment: LTEA_HepaRG_GCLM: Life Technologies and Expression Analysis (LTEA) Assay for Glutamate-cysteine ligase regulatory (GCLM) using HepaRG (AID 2283500). Summed up:
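Differentiated HepaRG cells exposed 48 h in serum-free induction medium to eight half-log concentrations up to 100 uM (0.5% DMSO). GCLM mRNA by TaqMan qRT-PCR, normalized to ACTB, GAPDH and POLR2A; bidirectional fit versus DMSO.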

Read-out in experiment [2]: Glutathione S-transferase M3 (GSTM3), GSTM3 (gene 2947)
Put plainly: LTEA_HepaRG_GSTM3: Life Technologies and Expression Analysis (LTEA) Assay for Glutathione S-transferase M3 (GSTM3) using HepaRG (AID 2283501). The essentials: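 Expression of GSTM3 is determined by qRT-PCR in human liver HepaRG cells treated 48 h with an 8-point half-log range from 100 uM in 0.5% DMSO.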

Read-out in experiment [3]: Heat shock 70 kDa protein 1 (HSPA1A), gene 3303
Put plainly: LTEA_HepaRG_HSPA1A: Life Technologies and Expression Analysis (LTEA) Assay for Heat shock 70 kDa protein 1 (HSPA1A) using HepaRG (AID 2283502). Summed up: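 Human HepaRG cells in serum-free induction medium were exposed in duplicate for 48 h to 8 half-log concentrations, highest 100 uM, in 0.5% DMSO. HSPA1A mRNA read by TaqMan qRT-PCR, normalized to ACTB, GAPDH, POLR2A, fitted bidirectionally against DMSO.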

Read-out in experiment [4]: Hypoxia-inducible factor 1-alpha (Homo sapiens) (UniProt Q16665)
Nature of the experiment: LTEA_HepaRG_HIF1A: Life Technologies and Expression Analysis (LTEA) Assay for Hypoxia-inducible factor 1 (HIF1A) Trancription factor using HepaRG (AID 2283503). Summed up:
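Differentiated HepaRG cells in serum-free induction medium exposed 48 h, in duplicate, to 8-point half-log series from 100 uM in 0.5% DMSO. HIF1A mRNA measured by TaqMan qRT-PCR, normalized to ACTB/GAPDH/POLR2A, fitted bidirectionally versus DMSO.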

Read-out in experiment [5]: 3-Hydroxy-3-Methylglutaryl-CoA Synthase 2 (HMGCS2), HMGCS2 (gene 3158)
Nature of the experiment: LTEA_HepaRG_HMGCS2: Life Technologies and Expression Analysis (LTEA) Assay for 3-Hydroxy-3-Methylglutaryl-CoA Synthase 2 (HMGCS2) using HepaRG (AID 2283504). The essentials:
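This steatosis marker was read as HMGCS2 mRNA change in HepaRG cells treated 48 h with up to 100 uM chemical. Normalisation used housekeeping genes; activity in either direction was fitted relative to 0.5% DMSO vehicle.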

Read-out in a further experiment: HGF (gene 3082)
Put plainly: LTEA_HepaRG_HGF: Life Technologies and Expression Analysis (LTEA) Assay for Hepatocyte Growth Facto (HGF) using HepaRG (AID 2283505). The essentials:
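Using HepaRG monolayers kept in 0.5% DMSO, chemicals were tested in duplicate over eight half-log concentrations from 100 uM for 48 h. Endpoint: HGF mRNA change relative to DMSO, normalized to ACTB/GAPDH/POLR2A.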

Read-out in experiment [6]: Insulin Like Growth Factor 1 (IGF1), IGF1 (gene 3479)
Nature of the experiment: LTEA_HepaRG_IGF1: Life Technologies and Expression Analysis (LTEA) Assay for Insulin Like Growth Factor 1 (IGF1) using HepaRG (AID 2283506). The essentials: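 Differentiated HepaRG cells in serum-free induction medium, exposed 48 h in duplicate to 8 half-log concentrations up to 100 uM in 0.5% DMSO. IGF1 mRNA by Fluidigm qRT-PCR, normalised to ACTB, GAPDH and POLR2A.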

Read-out in experiment [7]: Intercellular Adhesion Molecule 1 (ICAM1), ICAM1 (gene 3383)
Nature of the experiment: LTEA_HepaRG_ICAM1: Life Technologies and Expression Analysis (LTEA) Assay for Intercellular Adhesion Molecule 1 (ICAM1) using HepaRG (AID 2283507). Summed up: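 Using the human liver line HepaRG, compounds are tested in duplicate over 48 h at concentrations up to 100 uM. Expression is determined by TaqMan qRT-PCR, normalized to endogenous controls, and analysed relative to 0.5% DMSO vehicle.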

Read-out in experiment [8]: Insulin-like growth factor-binding protein 1 (IGFBP1), IGFBP1 (gene 3484)
Put plainly: LTEA_HepaRG_IGFBP1: Life Technologies and Expression Analysis (LTEA) Assay for Insulin-like growth factor-binding protein 1 (IGFBP1) using HepaRG (AID 2283508). Summed up: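 HepaRG, 48 h, 8 conc. (max 100 uM, half-log), duplicates, 0.5% DMSO. Readout: TaqMan qRT-PCR, ACTB/GAPDH/POLR2A normalisation. Fit: bidirectional vs DMSO.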

Read-out in experiment [9]: Interleukin 6 (IL6), IL6 (gene 3569)
Nature of the experiment: LTEA_HepaRG_IL6: Life Technologies and Expression Analysis (LTEA) Assay for Interleukin 6 (IL6) using HepaRG (AID 2283509). The essentials: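 HepaRG, ~100,000 cells/well, 48 h pre-culture; serum-free induction medium; cmpd 8-pt half-log from 100 uM, 0.5% DMSO, duplicate, 48 h. Lysis in RLT, TaqMan qRT-PCR; gain or loss vs DMSO.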

By AC50 is commonly meant the concentration at which the activity in the assay is half-maximal.

Molecules are shown by their SMILES. The source made the active and inactive calls. How the source made its calls: active means hit-call score of the fitted dose curve at least 0.9, where 1 is the maximum; inactive means score below 0.9.

Chain of Hypoxia-inducible factor 1-alpha (Homo sapiens) (Q16665 whole entry, looked up): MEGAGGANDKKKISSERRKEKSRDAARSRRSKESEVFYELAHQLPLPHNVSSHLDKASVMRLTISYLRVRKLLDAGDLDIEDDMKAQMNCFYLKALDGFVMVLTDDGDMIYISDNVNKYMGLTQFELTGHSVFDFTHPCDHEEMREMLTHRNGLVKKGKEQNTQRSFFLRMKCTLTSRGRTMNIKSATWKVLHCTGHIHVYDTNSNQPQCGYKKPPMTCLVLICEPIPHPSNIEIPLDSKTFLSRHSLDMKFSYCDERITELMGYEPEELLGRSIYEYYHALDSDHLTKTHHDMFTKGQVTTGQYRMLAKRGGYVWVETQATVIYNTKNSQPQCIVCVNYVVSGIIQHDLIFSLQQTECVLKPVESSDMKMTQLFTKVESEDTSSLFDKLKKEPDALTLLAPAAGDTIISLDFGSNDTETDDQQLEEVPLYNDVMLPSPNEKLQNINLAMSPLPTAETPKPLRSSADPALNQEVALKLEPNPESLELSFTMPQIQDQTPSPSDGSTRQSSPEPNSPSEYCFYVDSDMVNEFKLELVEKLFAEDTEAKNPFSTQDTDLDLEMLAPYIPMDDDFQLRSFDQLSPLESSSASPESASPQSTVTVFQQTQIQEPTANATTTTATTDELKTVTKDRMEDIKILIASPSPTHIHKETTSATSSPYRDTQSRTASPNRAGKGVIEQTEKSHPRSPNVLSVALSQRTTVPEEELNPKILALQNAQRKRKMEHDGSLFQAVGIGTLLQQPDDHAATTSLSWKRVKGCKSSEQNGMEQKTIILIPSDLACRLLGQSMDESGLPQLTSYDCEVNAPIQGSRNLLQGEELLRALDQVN

Consider `O=P(O)(O)CCCl`, for which the outcome (in experiment [1]; in experiment [2]; in experiment [3]; in [4]; in experiment [5]; in the experiment with HGF (gene 3082)) was inactive. The molecule was classed as inactive in experiment [6], in [7], in experiment [8] and in [9].

In the case of `Cc1ccc(N=CN(C)C=Nc2ccc(C)cc2C)c(C)c1`, the molecule was classed as inactive (in [1]; in experiment [2]; in [3]; in experiment [4]; in experiment [5]; with HGF (gene 3082)). Also, the molecule was classed as inactive in [6], in experiment [7], in experiment [8] and in experiment [9].

Consider `CC(C)Nc1nc(Cl)nc(NC(C)C)n1`, for which the call (in experiment [1]; in experiment [2]; in [3]; in experiment [4]; with HGF (gene 3082); in experiment [6]) was inactive. For the same molecule, the molecule was classed as inactive in experiment [7], in experiment [8] and in [9]. In [5], the AC50 was 23.6 µM (active).

Turning to `CCOc1nc(C(Cl)(Cl)Cl)ns1`, the concentration at half-maximal activity (AC50) was 1.14 µM (active) in experiment [1]; 22.9 µM (active) in [2]; 1.21 µM (active) in the experiment with HGF (gene 3082); 0.965 µM (active) in experiment [6]; 1.38 µM (active) in [7]; 1.01 µM (active) in [8]. Besides, in experiment [9], the AC50 was 15 µM (active). In addition, the molecule was classed as inactive in experiment [3], in [4] and in experiment [5].

As for `CNC(=O)N(C)c1nnc(C(C)(C)C)s1`, the molecule was classed as inactive (in [1]; in [2]; in [3]; in experiment [5]; in the experiment with HGF (gene 3082); in experiment [6]). Also, the molecule was classed as inactive in [7], in experiment [8] and in experiment [9].

Take `CC(C)=CC1C(C(=O)OCc2coc(Cc3ccccc3)c2)C1(C)C` (stereo unspecified): the molecule was classed as inactive (in experiment [1]; in experiment [2]; in experiment [3]; in [4]; in [5]; with HGF (gene 3082)). For the same molecule, the call in experiment [6], in experiment [7], in experiment [8] and in experiment [9] was inactive.

For `Clc1cccc(C(Cl)(Cl)Cl)n1`, the molecule was called inactive (in [1]; in [2]; in experiment [3]; in experiment [4]; in [5]; in the experiment with HGF (gene 3082)). The molecule was classed as inactive in [6], in experiment [7], in experiment [8] and in experiment [9].

As for `COc1cc(OC)nc(NC(=O)NS(=O)(=O)c2ncccc2OCC(F)(F)F)n1`, the result (in experiment [1]; in [2]; in experiment [4]; in experiment [5]; with HGF (gene 3082); in [6]) was inactive. Also, the molecule was classed as inactive in [7], in [8] and in experiment [9]. Besides, the AC50 in experiment [3] was 0.237 µM (active).

On to `CCN(CC)C(=O)C(C)Oc1cccc2ccccc12` (stereo unspecified), for which the outcome (in experiment [1]; in experiment [2]; in [3]; in experiment [4]; in the experiment with HGF (gene 3082); in [7]) was inactive. The outcome in experiment [8] and in experiment [9] was inactive. The AC50 in [5] is 76.9 µM (active); in experiment [6], 66.3 µM (active).

With `CS(=O)(=O)c1cc(C(F)(F)F)ccc1C(=O)c1cnoc1C1CC1`, the call (in experiment [1]; in [2]; in experiment [3]; in experiment [4]; in [5]; with HGF (gene 3082)) was inactive. Besides, the call in experiment [6], in [7], in experiment [8] and in [9] was inactive.

`CC1(C)C(C(=O)OC(C#N)c2cccc(Oc3ccccc3)c2)C1(C)C` (stereo unspecified): the molecule was called inactive (in experiment [1]; in experiment [2]; in experiment [3]; in [4]; in [5]; in the experiment with HGF (gene 3082)). For the same molecule, the molecule was classed as inactive in experiment [6], in experiment [7], in experiment [8] and in experiment [9].

With `CN=C=S`, the result (in experiment [1]; in experiment [2]; in experiment [3]; in [4]; in [5]; with HGF (gene 3082)) was inactive. Besides, the molecule was called inactive in experiment [6], in [7], in experiment [8] and in experiment [9].

For `COCC(C)N(C(=O)CCl)c1c(C)csc1C` (stereo unspecified), the molecule was called inactive (in experiment [1]; in experiment [2]; in experiment [3]; in experiment [5]; with HGF (gene 3082); in [7]). For the same molecule, the call in experiment [8] was inactive. Moreover, the AC50 in experiment [6] is 50 µM (active); in experiment [9] it was 22.7 µM (active).

For the molecule `C=C(C)CN(CC)c1c([N+](=O)[O-])cc(C(F)(F)F)cc1[N+](=O)[O-]`, the result (in [1]; in experiment [2]; in experiment [3]; in experiment [4]; in experiment [5]; with HGF (gene 3082)) was inactive. The molecule was called inactive in [6], in [7], in experiment [8] and in experiment [9].

For the molecule `CC(C)(C)C(=O)C(Oc1ccc(Cl)cc1)n1cncn1` (stereo unspecified), the outcome (in experiment [1]; in [2]; in experiment [3]; in [4]; in experiment [5]; in the experiment with HGF (gene 3082)) was inactive. Also, the outcome in experiment [7], in experiment [8] and in experiment [9] was inactive.

`COc1cc(Cl)c(OC)cc1Cl`: the molecule was called inactive (in experiment [1]; in experiment [2]; in experiment [3]; in experiment [5]; with HGF (gene 3082); in experiment [6]). Moreover, the result in experiment [7], in experiment [8] and in experiment [9] was inactive.

Take `CCOc1cc(C(C)(C)C)ccc1C1COC(c2c(F)cccc2F)=N1` (stereo unspecified): the molecule was classed as inactive (in [1]; in [2]; in experiment [3]; in [4]; in the experiment with HGF (gene 3082); in experiment [7]). The call in experiment [8] and in experiment [9] was inactive. Also, the AC50 was 46.9 µM (active) in experiment [5] and 16.6 µM (active) in experiment [6].

As for `CCOc1nc(F)cc2nc(S(=O)(=O)Nc3c(Cl)cccc3Cl)nn12`, the outcome (in experiment [1]; in experiment [2]; in experiment [3]; in experiment [4]; in experiment [5]; with HGF (gene 3082)) was inactive. For the same molecule, in [7], the molecule was classed as inactive. In addition, the values for the AC50 in experiment [6], in [8] and in [9] were 14.4 µM (active), 50 µM (active) and 29.8 µM (active), respectively.
